ADAM10 inh = ADAM10 inhibition, QFRET primary screen; recombinant ADAM10, EDANS/DABCYL FRET peptide cleavage, 3 h; hit rate 0.62% among 370,000; O14672; inhibition, % at 7 µM;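 active means inhibition above a per-campaign cutoff equal to the mean of compounds falling between control-based bounds plus 3 SD, cut at about 20% in these data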;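 further: 0% = DMSO wells while the 100% control is not disclosed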
ADAM17 inh = inhibitors of human ADAM17. recombinant ADAM17, EDANS/DABCYL FRET peptide cleavage. hit rate 0.83% among 370,000. inhibition, % at 6.95 µM. P78536;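 active means inhibition above the mean of compounds lying between control limits plus 3 SD, set per campaign, cut at about 8.5% in these data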;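 further: 0% = DMSO-only wells as the low control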
rCAG binder-1 = r(CAG) repeat RNA binding | TO-PRO-1 dye displacement fluorescence | AID 651821 | hit rate 1.3% among 370,000 | inhibition, % at 3 µM;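 active means inhibition above the plate cutoff, the mean of all test compounds on that plate plus 3 SD, cut at about 35% in these data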;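 further: 0% = DMSO alone and 100% = 100 µM mitoxantrone as full dye displacement; higher means more dye released from RNA so lower well fluorescence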
proKLK7 act = activates the human kallikrein-7 zymogen; hit rate 0.9% among 370,000; activation, % at 7 µM; purified proKLK7, EDANS-DABCYL substrate fluorescence; 100% is mature enzyme control, 0% vehicle; P49862;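 active means activation above the mean of all tested compounds plus 3 SD, computed per campaign excluding outliers beyond control limits, cut at about 13% in these data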
DSG3 Ab inh = blocks pemphigus antibody binding to human desmoglein-3 | P32926 | DSG3-coupled beads, scFv-anti-DSG3-GFP binding, flow cytometry; active compounds read low | binding (percent of control), % at 10 µM | hit rate 0.48% among 310,000;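 active means binding more than 3 SD below its plate's average and above zero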;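 further: hits lower antibody fragment binding to DSG3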
Target sequence (P32926 whole entry, looked up, the tested form may be a part): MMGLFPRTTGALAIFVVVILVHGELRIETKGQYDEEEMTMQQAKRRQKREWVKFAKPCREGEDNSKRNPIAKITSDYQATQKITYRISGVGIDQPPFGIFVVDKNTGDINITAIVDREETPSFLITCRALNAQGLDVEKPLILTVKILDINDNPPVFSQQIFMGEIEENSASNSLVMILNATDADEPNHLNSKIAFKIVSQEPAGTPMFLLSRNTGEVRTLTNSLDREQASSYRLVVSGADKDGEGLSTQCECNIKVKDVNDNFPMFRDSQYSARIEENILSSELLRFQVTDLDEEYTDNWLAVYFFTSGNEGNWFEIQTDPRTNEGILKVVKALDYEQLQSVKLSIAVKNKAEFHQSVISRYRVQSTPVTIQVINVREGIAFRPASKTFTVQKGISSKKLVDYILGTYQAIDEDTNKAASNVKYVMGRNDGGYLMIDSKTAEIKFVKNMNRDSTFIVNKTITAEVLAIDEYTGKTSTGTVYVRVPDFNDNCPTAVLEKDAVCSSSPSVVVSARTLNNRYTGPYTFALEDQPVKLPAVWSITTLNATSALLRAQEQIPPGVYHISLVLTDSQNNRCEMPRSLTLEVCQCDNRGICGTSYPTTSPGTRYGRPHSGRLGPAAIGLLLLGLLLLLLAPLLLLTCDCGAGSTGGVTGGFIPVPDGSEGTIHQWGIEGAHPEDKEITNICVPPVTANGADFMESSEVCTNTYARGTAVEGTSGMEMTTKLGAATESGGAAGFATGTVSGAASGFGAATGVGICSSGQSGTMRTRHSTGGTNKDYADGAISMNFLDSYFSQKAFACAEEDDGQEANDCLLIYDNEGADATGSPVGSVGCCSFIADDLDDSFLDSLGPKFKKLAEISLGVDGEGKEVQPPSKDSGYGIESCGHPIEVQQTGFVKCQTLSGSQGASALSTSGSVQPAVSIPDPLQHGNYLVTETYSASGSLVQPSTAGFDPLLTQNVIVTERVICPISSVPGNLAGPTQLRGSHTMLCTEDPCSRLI
MPTP block = inhibitors of mitochondrial permeability transition pore; inhibition, % at 10 µM; hit rate 1.4% among 360,000; isolated mouse mitochondria, Ca2+ swelling absorbance, 30 min; AID 602449;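 active means inhibition of 50% or more, scaled per plate between neutral and stimulator controls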;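 further: 0% = DMSO wells given calcium and 100% = 1 mM EGTA wells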
rCAG binder conf = r(CAG) RNA repeat binding, confirmation; shares compounds with rCAG binder-1; TO-PRO-1 dye displacement fluorescence; inhibition, % at 3 µM; hit rate 70% among 4,300; AID 652065;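 active means inhibition above a per-plate cutoff, the mean inhibition of sample wells plus 3 SD, cut at about 35% in these data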;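 further: loss of TO-PRO-1 fluorescence as compound displaces dye from 1x1 AA loop RNA; 0% = DMSO only wells and 100% = 100 µM mitoxantrone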
DNA CAG counter = disrupts DNA CAG TO-PRO-1 complex, flagging rCAG hits. shares compounds with rCAG binder-1. d(CAG) DNA oligo TO-PRO-1 dye displacement, fluorescence. hit rate 94% among 4,300. AID 652068. inhibition, % at 3 µM;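 active means inhibition above its plate's cutoff, the mean test-well inhibition plus 3 SD, cut at about 4.8% in these data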;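 further: 0% = DNA dye mix with DMSO and 100% = 100 µM mitoxantrone; hits displace the dye from DNA and so lower well fluorescence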
dCAG dye DR = disrupts DNA CAG TO-PRO-1 complex in dose response | shares compounds with rCAG binder-1 | DNA CAG/GTC duplex TO-PRO-1 dye displacement fluorescence | IC50, µM | hit rate 20% among 250; in the data active means IC50 below about 10 µM
dCAG DNA bind = DNA CAG dye complex inhibition, late stage dose response; d(CAG) DNA duplex TO-PRO-1 dye displacement, fluorescence; shares compounds with rCAG binder-1; hit rate 80% among 30; IC50, µM
rCAG binder-2 = molecules binding r(CAG) RNA repeats, late stage dose response; IC50, µM; hit rate 100% among 30; shares compounds with rCAG binder-1; r(CAG) RNA TO-PRO-1 dye displacement, fluorescence
Numbers without * were called inactive; i = inactive; · = not tested or not shown. Compounds with a hit are over-represented: about 4.7% of the library has one in this group of screens. Unless noted, how the calls were made is not given here.

SMILES	ADAM10 inh	ADAM17 inh	rCAG binder-1	proKLK7 act	DSG3 Ab inh	MPTP block	rCAG binder conf	DNA CAG counter	others
Cc1ccc(CNC(=O)c2ccc3c(=O)[nH]c4c(C(=O)NCC5CCCO5)sc(=S)n4c3c2)cc1 (centres undefined)	0.1	-5.2	61.0*	-0.2	·	19.6	91.6*	74.0*
OC(c1ccc(Cl)cc1)c1ncc(-c2ccccc2Cl)[nH]1 (centres undefined)	1.2	-1.8	1.1	0.2	·	4.4	·	·
COc1ccc(C(=O)/C=C/c2cccc(OCc3ccccc3)c2)cc1CSCC(=O)O	7.4	0.4	60.5*	-1.8	98.0	5.8	82.8*	44.2*
CC[C@@H]1C(c2cccc(Cl)c2)=NN(c2ccc(Br)cc2)[C@H]1C(=O)N1CCOC1=O	·	·	·	·	99.0	1.2	·	·
CCn1cc(C(=O)N[C@H](C(=O)NCCCN2CCOCC2)C(C)C)c(=O)c2cc3c(cc21)OCO3	-22.9	-9.1	-6.6	-0.2	99.8	-1.1	·	·
CCOC(=O)N1CCN(C(=O)C[C@H]2C[C@@]3(C(=O)OC)C(=C[C@H](COCc4ccccc4)O[C@@H]3C)N(Cc3ccco3)C2=O)CC1	1.6	2.9	1.7	-0.1	·	·	·	·
CCOC(=O)C1=C(C)Nc2ccccc2N/C1=N\S(=O)(=O)c1cc(C(=O)O)ccc1Cl	-5.1	-9.4	10.1	-0.1	·	0.4	·	·
Cc1cc(NC(=S)N(Cc2cccc(Br)c2)CC2CCC(C(=O)O)CC2)ccc1Cl (centres undefined)	-0.1	1.3	46.3*	0.1	96.4	0.9	63.7*	24.5*
COc1ccc(S(=O)(=O)Nc2c(C(=O)O)[nH]c3ccccc23)c(OC)c1	3.3	0.3	35.6*	0.8	·	0.6	18.9	4.3
CCN(c1ccc(OC)cc1)S(=O)(=O)c1nnc(NC(=O)COc2ccccc2)s1	-0.1	1.9	66.1*	0.3	97.5	-0.8	54.0*	19.0*
CC(C)c1ccc(C2c3[nH]c4ccccc4c3C[C@H]3C(=O)N(c4ccccc4C(=O)N4CCC[C@@H]4C(=O)O)C(=O)N23)cc1 (some centres undefined)	-7.1	-2.4	46.4*	2.1	114.6	1.4	70.7*	27.8*	dCAG dye DR=>29.9;dCAG DNA bind=>29.9;rCAG binder-2=1.94*
COc1ccc(OCC(=O)Nc2nnc(S(=O)(=O)N3CCCCCC3)s2)cc1	-7.2	-2.7	40.5*	0.7	105.2	1.8	27.5	7.5*
CCc1nc2c(OCC(=O)c3ccc(Cl)cc3Cl)cccn2c1N(C)C(=O)COc1ccccc1	-13.2	-3.5	5.7	1.1	·	-0.3	·	·
CC1(C(=O)NS(=O)(=O)c2ccc(Cl)cc2)CCN1C(=O)CCc1ccc(Cl)cc1Cl (centres undefined)	-5.5	-3.3	52.5*	-0.3	·	-0.4	49.4*	12.5*
C[C@@H]1CCCCO[C@H](CN(C)C(=O)CCC(F)(F)F)[C@H](C)CN([C@@H](C)CO)C(=O)c2cc(NS(=O)(=O)c3ccc(Cl)cc3)ccc2O1	8.4	5.6	13.2	1.0	·	·	·	·
CC(c1ccc(Cl)cc1)N(CCN(C)C)c1ccccn1 (centres undefined)	-11.6	-3.8	0.8	-0.2	·	·	·	·
CC1(Cc2ccc3c(c2)OCO3)C(=O)Nc2ccc(-c3cccc(C(F)(F)F)c3)cc21 (centres undefined)	-10.7	3.6	2.9	-0.1	·	1.9	·	·
CC(C)(C)c1ccc(/C=C2\Oc3cc(O)ccc3C2=O)cc1	-22.1	-12.1	58.0*	-49.9	94.4	34.0	49.9*	16.2*
Cc1ccc(Nc2cc(C)nc(-c3ccccc3O)n2)cc1	-148.4	-27.8	20.8	-6.0	107.4	28.6	·	·
C[N+]1=C(/C=C/Nc2ccccc2Cl)C(C)(C)c2ccccc21	-5.2	-5.3	-3.0	0.4	108.9	6.2	·	·
CCOC(=O)CC[C@@H]1CC[C@]2(CCCN(S(=O)(=O)C3CCCCC3)C2)O1	2.9	0.7	0.3	0.7	·	·	·	·
CC(C)OC(=O)c1c(NS(=O)(=O)c2ccccc2)sc2c1CCCC2	2.4	0.7	35.3*	0.0	147.8	-2.1	49.5*	14.0*
Cc1ccc2nc(-c3ccc(NC(=O)CSc4nnc(-c5cc(-c6ccc(F)cc6)n[nH]5)n4N)cc3)sc2c1	-149.5	-53.2	6.0	4.6	·	·	·	·
CCOc1ccc2oc(C(=O)NNC(=O)c3ccccc3O)c(C)c2c1	-95.6	-31.3	29.8	0.7	107.1	-0.1	·	·
CC1(C)CC(=O)C2=C(C1)N(CCN1CCOCC1)C1=C(C(=O)CC(C)(C)C1)C2c1ccc(Cl)c([N+](=O)[O-])c1	-12.0	-6.8	-0.8	1.7	105.1	-0.4	·	·
SMILES	ADAM10 inh	ADAM17 inh	rCAG binder-1	proKLK7 act	DSG3 Ab inh	MPTP block	rCAG binder conf	DNA CAG counter	others
CCCN(C(=O)CCc1cn(CCC)c2ccccc12)c1ccc(Oc2cccnc2)cc1	9.5	5.0	-0.8	0.8	·	·	·	·
COc1ccc(S(=O)(=O)C(C#N)c2nc3ccccc3nc2N2CCCC(C)C2)cc1 (centres undefined)	-356.3	-124.4	67.8*	-2.6	109.7	24.0	68.4*	34.7*
Cc1cccc(OCC(=O)Nc2ccc(C(=O)Nc3ccccc3C(=O)O)cc2)c1	1.1	5.8	24.7	0.2	102.0	0.0	·	·
Cc1ccc(NC(=S)N(Cc2ccc(Br)cc2)Cc2ccc(C(=O)O)cc2)cc1C	10.5	4.2	53.9*	0.3	100.7	-0.8	70.9*	31.1*	dCAG dye DR=i;dCAG DNA bind=4.62*;rCAG binder-2=1.97*
Cc1ccc(N2CC(C(=O)Nc3ccc(S(=O)(=O)Nc4nccs4)cc3)CC2=O)cc1 (centres undefined)	2.0	-2.4	36.0*	-0.1	95.8	-0.4	27.0	6.7*
O=C(CNc1cccc(F)c1)Nc1cccc(S(=O)(=O)N2CCCCC2)c1	1.6	-0.5	4.7	0.6	86.5	-2.8	·	·
CN1CCN(S(=O)(=O)c2ccccc2)C(c2ccccc2)C1 (centres undefined)	-11.7	0.1	3.6	-0.1	·	-2.5	·	·

High-throughput results as filed in PubChem.
